# Data taken from article PMC12864922, “TDP-43 directly inhibits mRNA accumulation in neurites through modulation of mRNA stability”.
# Over roughly 9,900 sequences, “r (bound/input frequency ratio)” has its median near 0.7; the highest 2% begin near 6.5. What follows is part of a selection rich in the highest values, with near analogues and random picks from the rest.
# B1: ENSMUSG00000042529.499|Kcnj12 (ssRNA)
# RNA: GGGAGUUCUACAGUCCGACGAUCGCUUCGAUAUCCGCAUGCUACUGGACCAUGUACAGGGCUCCCUGGGGCUUGUCCUCAGGGGCAGAGAAGGACAUGGUGGCAGCAGCACUGAGAACAGGAGCAUGGCCUCUCUCAGACCCCAGGGCAGUCAUUCAGUCUUUUCCAUGGACACUCCCCACCGCUCCACAUACUGCCUCCGCCUCAUUCUUGGGCUCUUCCUGCCUUGCUGUCUUUCCUUCCACACAGAAGCACCAAGCAUCAUCCAUUCCCAUAGGCAAGCCCAGGGCACUCCCAGAGCUCCCUCUUGCGGUCGCACUAGUGUGGAAUUCUCGGGUGUCAAGG
# B2: ENSMUSG00000061578.701|Ksr2 (ssRNA)
# RNA: GGGAGUUCUACAGUCCGACGAUCGCUUCGAUAUCCGCAUGCUAUACUCCCAGAUCUGGGGUGAUCUCUUGAGGUGCCUUCCUGUAGUCUCUUGUGUCAUCUUCUUCUAAGACCACUAAUAACACCGCCUUUCUCCUUGAUCCGGGCCUCAGACCUCUUCAGAGAUUCUUUCUCUGAAUGUACGUGGGGGACUCCAACAGAUGUUGGGAGAAGACUCAAUAUGAGCAUACGGGGUCAUUGUUCAAUCCUGUAUCAAGACCUUGGAGUUGUCUAAGGCUGUGGGUUUUAAAUACCUGCUGCAGGCCUCUUGCGGUCGCACUAGUGUGGAAUUCUCGGGUGUCAAGG
# B3: ENSMUSG00000032194.16|Kank2 (ssRNA)
# RNA: GGGAGUUCUACAGUCCGACGAUCGCUUCGAUAUCCGCAUGCUACAGCCACAAGCCACGCAUCAAACCGUCCCUCCUCCAUCCCUCUGUCCCAUUCUGCCUCGGCAUUCCUCAGCCCCUGAACUUCCCUGAGGGAGCCCUGACAUCUACCAGGCUCAAGCUCCUGGAAGCCUUUCCCAGCACCCUGGGUUCAAAGCCAGAAAGCCAAGCUACAUUCUCCUCCCAGUUGGCACCAGUUGACAACGCCUUGGGUGUGGGUUUCUUGUAAAGAACAUAGAGAACAAUCAGCCGGCAAUUAUGGGAGGCUCUUGCGGUCGCACUAGUGUGGAAUUCUCGGGUGUCAAGG
# B4: ENSMUSG00000034801.130|Sos2 (ssRNA)
# RNA: GGGAGUUCUACAGUCCGACGAUCGCUUCGAUAUCCGCAUGCUAGGCACUGAGAGGAGCCAGCGCUCGAGGGCGUUCUCACGCCUGACUGAUAGAUACCUUUUUAGGGUGAUGAACUUACACAGAUGCAGAAGAUAUGGGGUGGUGGUCCUGGGUUUUAACCCUCUGACCGUCUUCUAGCUUCUAAUUUUGUUUGGUUUUUACAUCUAGGAGACUUAGGAAUAAUACCCACUGUUCUUAAACUCUUUGAGACCAUGUCUUAAAUGUCAGUAUUUGCUGCUGAAGACAAAAACGGAAAAUAGAAUCUCUUGCGGUCGCACUAGUGUGGAAUUCUCGGGUGUCAAGG
# B5: ENSMUSG00000031028.491|Tub (ssRNA)
# RNA: GGGAGUUCUACAGUCCGACGAUCGCUUCGAUAUCCGCAUGCUACACCCUUUUAAAUGAACAUGGGGUGGUGAUGGUGCCUUAACAAUCUUGACACUAAGGUGAAGCAAGCAAGUAAGGUGUGUGCCUCUGGGAAGACAGGAGUCGGAAGCCAAGGUGUGUGGCAACAGUCUGGAAGAGAGCUUUUGGUAAUCAUACCGUCUUCAGUGACAAGGCAACAAUGCUGUAAAGUGGGUUUGUUUGGUUUUGUUUUUUCUUUCUCUUUUAUGGAAAUGGCAGGUCUAUUUGCCUCAAACGUUAUGUAGCUCUUGCGGUCGCACUAGUGUGGAAUUCUCGGGUGUCAAGG
# B6: ENSMUSG00000028439.153|Fam219a (ssRNA)
# RNA: GGGAGUUCUACAGUCCGACGAUCGCUUCGAUAUCCGCAUGCUACUGUGCCCCAUUGCCAUUUCACCCUAGCUCAAAGUCCAGGAGCCAGGCUUCCAGAAAGGCUCUUCAAGAGCAAGCUUAAGGAAAUACAGUGAGCCAAGUGGCUGUAUGAUAUGGUAUGGUAUGGUAUGGUAUGGUAUGGUAUGGUAUGCACAUGUGUGUGCAUGUGUGUGUGCCUGUGUGUGUGCGUGUGCGUGUGUGUAUGUGUGUGCGUGUGUGUGUGUGUGUGUUGUACCCGAGUGUGUGUUGAGCCUAUCUGUCCACUCUUGCGGUCGCACUAGUGUGGAAUUCUCGGGUGUCAAGG
# B7: ENSMUSG00000028439.155|Fam219a (ssRNA)
# RNA: GGGAGUUCUACAGUCCGACGAUCGCUUCGAUAUCCGCAUGCUAGCCAUUUCACCCUAGCUCAAAGUCCAGGAGCCAGGCUUCCAGAAAGGCUCUUCAAGAGCAAGCUUAAGGAAAUACAGUGAGCCAAGUGGCUGUAUGAUAUGGUAUGGUAUGGUAUGGUAUGGUAUGGUAUGGUAUGCACAUGUGUGUGCAUGUGUGUGUGCCUGUGUGUGUGCGUGUGCGUGUGUGUAUGUGUGUGCGUGUGUGUGUGUGUGUGUUGUACCCGAGUGUGUGUUGAGCCUAUCUGUCCAGGGAACCAGAUUCUCUUGCGGUCGCACUAGUGUGGAAUUCUCGGGUGUCAAGG
# B8: ENSMUSG00000028439.154|Fam219a (ssRNA)
# RNA: GGGAGUUCUACAGUCCGACGAUCGCUUCGAUAUCCGCAUGCUACCCAUUGCCAUUUCACCCUAGCUCAAAGUCCAGGAGCCAGGCUUCCAGAAAGGCUCUUCAAGAGCAAGCUUAAGGAAAUACAGUGAGCCAAGUGGCUGUAUGAUAUGGUAUGGUAUGGUAUGGUAUGGUAUGGUAUGGUAUGCACAUGUGUGUGCAUGUGUGUGUGCCUGUGUGUGUGCGUGUGCGUGUGUGUAUGUGUGUGCGUGUGUGUGUGUGUGUGUUGUACCCGAGUGUGUGUUGAGCCUAUCUGUCCAGGGAACCUCUUGCGGUCGCACUAGUGUGGAAUUCUCGGGUGUCAAGG
# B9: ENSMUSG00000058297.516|Spock2|37:41 (ssRNA)
# RNA: GGGAGUUCUACAGUCCGACGAUCGCUUCGAUAUCCGCAUGCUAAUCUUACCCCCAGUGUUCCACAGGAGUCGUGACCACCACACAUGGGUGGGCACAGGUCUGCCUUGCUCCAGCCCCCUCCCUUGGUUUCUGUUGGUACCCAUUUGGCUUUUAUCUGCUUUCUGCUUCACCACUAAGUGCGUAGGUGGGGUCUUUUGAUAUCGGCUCCCCAAAGCCCAAGCCCACAGCCCUAGGAGAGAACCAGGGGCCCAUCUUUGACACCUGGGCCAUCACGAGCCCUCCCGCCUGCAGUUGUCCUAGGGCUCUUGCGGUCGCACUAGUGUGGAAUUCUCGGGUGUCAAGG
# Target: TDP-43 (Homo sapiens, UniProt Q13148 1-414)
# Sequence (Q13148 whole entry): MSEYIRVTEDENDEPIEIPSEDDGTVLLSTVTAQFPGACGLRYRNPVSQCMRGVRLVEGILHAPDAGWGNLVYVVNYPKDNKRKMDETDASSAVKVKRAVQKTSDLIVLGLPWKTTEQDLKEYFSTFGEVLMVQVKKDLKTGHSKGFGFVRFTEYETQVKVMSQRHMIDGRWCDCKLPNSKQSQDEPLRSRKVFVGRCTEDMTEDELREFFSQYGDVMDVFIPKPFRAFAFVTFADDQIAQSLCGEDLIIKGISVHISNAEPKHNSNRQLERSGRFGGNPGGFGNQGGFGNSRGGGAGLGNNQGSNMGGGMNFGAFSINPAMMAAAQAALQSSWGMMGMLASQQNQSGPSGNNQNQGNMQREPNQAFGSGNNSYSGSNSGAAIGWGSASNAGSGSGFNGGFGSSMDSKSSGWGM
# Assay: RNA Bind-n-Seq with designed 260-mer pool; 25 mM Tris-HCl, 150 mM KCl, 3 mM MgCl2, BSA (printed 500 mg/mL), 20 units/mL SUPERase IN; pH not stated; 500 nM RNA pool, 1 h, 4 C; TDP-43 5, 50, 500 nM; high values mean tight binding
# Settings: protein: recombinant; tags: SBP (GST cleaved off with PreScission; pGEX-GST-SBP)
# In short: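 Streptavidin beads captured recombinant SBP-tagged TDP-43 at 5, 50 or 500 nM, and the beads were incubated for 1 h at 4 °C with 500 nM of an in vitro-transcribed pool of 260-nt 3′ UTR oligos in 25 mM Tris-HCl, 150 mM KCl, 3 mM MgCl2, BSA and SUPERase IN. After washing, bound RNA was eluted with biotin, reverse transcribed, PCR-amplified and sequenced. Binding is reported as R, the mapped-read-normalized abundance of each oligo in the bound sample divided by its abundance in the input. Two independent protein batches served as duplicates.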
row,Binder,binding signal
1,B1,1.51 R (bound/input frequency ratio)
2,B2,0.292 R (bound/input frequency ratio)
3,B3,1.15 R (bound/input frequency ratio)
4,B4,0.376 R (bound/input frequency ratio)
5,B5,1.97 R (bound/input frequency ratio)
6,B6,6.09 R (bound/input frequency ratio)
7,B7,7.8 R (bound/input frequency ratio)
8,B8,7.96 R (bound/input frequency ratio)
9,B9,0.797 R (bound/input frequency ratio)
